Compound activity as filed in PubChem.
tim10-1 inh = inhibits growth of tim10-1 mutant yeast | AID 463190 | S. cerevisiae tim10-1 ts strain growth, BacTiter-Glo, 24 h | 2.2% of 330,000 active | inhibition, % at 20 µM;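 active = inhibition of at least 40%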;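 note: mutant grown at 25 °C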
TIM10 inh = inhibits growth of TIM10 yeast strain; S. cerevisiae TIM10 strain growth, BacTiter-Glo luminescence, 24 h; 1.4% of 330,000 active; inhibition, % at 10 µM;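 active = inhibition of 40% or more at the single tested concentration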;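 note: wild-type TIM10 isogenic control strain grown at permissive 25 °C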
tim23-1 inh = growth inhibitors of tim23-1 mutant yeast; inhibition, % at 20 µM; 1.3% of 330,000 active; S. cerevisiae tim23-1 growth, BacTiter-Glo luminescence, 24 h;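 active = growth inhibition of the mutant yeast at or above 50%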;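 note: temperature-sensitive mutant grown at 25 °C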
NALP1 inh = blocks the NALP1 inflammasome reconstituted in yeast; inhibition, % at 10 µM; 0.61% of 280,000 active; S. cerevisiae NALP1/ASC/caspase-1 growth, X-gal OD620, 72 h; AID 2071; in the data active = inhibition mostly above about 24%, no sharp cut-off; inactive = mostly below about 32%
NALP3 yeast inh = NALP3 inhibition in yeast; 0.39% of 330,000 active; Yeast reconstituted NLRP3/ASC/caspase-1, beta-gal luminescence, 24 h; inhibition, % at 10 µM; AID 2825;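 active = inhibition of 50% or more; inactive = inhibition below 50%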
tim10-1 confirm = tim10-1 yeast growth inhibition, confirmed | AID 463213 | S. cerevisiae tim10-1 ts strain growth, BacTiter-Glo, 24 h | shares compounds with tim10-1 inh | inhibition, % at 20 µM | 56% of 7,400 active;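 active = inhibition of yeast growth at or above a set limit in either of two repeat tests at 20 µM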;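 note: tim10-1 mutant grown at permissive 25 °C to find synthetic lethal compounds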
TIM10 conf = confirmation of TIM10 yeast growth inhibitors | AID 463215 | inhibition, % at 10 µM | 63% of 4,600 active | shares compounds with TIM10 inh | S. cerevisiae tim10 strain growth, BacTiter-Glo luminescence, 24 h;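 active = inhibition of yeast growth at or above a set limit in either of two replicates at 10 µM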; note: this counterscreen used the strain with wild-type TIM10
Each line names hits and unclear results; the compound was inactive in the other large screens (follow-up assays come after a bar, where shown). This is a sample that favours compounds with a hit; in the whole collection about 4.1% have one here.

O=C(O)CSc1nnc(-c2ccccc2)o1	none
COC(=O)c1ccc(CNC(=O)COC(=O)COc2ccc(OC)cc2)cc1	none
CN(C)S(=O)(=O)c1ccc(NC(=O)CN2CCN(C(c3ccccc3)c3ccccc3)CC2)cc1	none
CN1CCN(c2ccccc2NC(=S)NC(=O)c2cc3ccccc3o2)CC1	tim10-1 inh 40, TIM10 inh 98 | tim10-1 confirm inactive | TIM10 conf inactive
NC(=S)Nc1ccc(Cl)cc1Cl	none
CC(C)(C)c1ccc(-c2n[nH]c(=S)n2C2CCCC2)cc1	tim10-1 inh 41, TIM10 inh 44 | tim10-1 confirm 30 | TIM10 conf 45
COc1ccc(-c2cnn3c4c(c(C)nc23)CCN4C(C)C)cc1OC	tim10-1 inh 43 | tim10-1 confirm inactive
Cc1ccc(-c2nn(-c3ccccc3)c3[nH]c(=O)c(CNCc4ccccc4)cc23)cc1	tim10-1 inh 52.5, TIM10 inh 43.3 | tim10-1 confirm 46.8 | TIM10 conf 42.1
CCOc1cc(/C=C/C(=O)c2ccc(C)cc2)ccc1OCC(=O)N(C)C	tim10-1 inh 49.5, TIM10 inh 45.2 | tim10-1 confirm 35.4 | TIM10 conf inactive
c1ccc(-c2c(-c3ccccc3)n(Cc3ccco3)c3ncnc(NCCCn4ccnc4)c23)cc1	tim10-1 inh 40, TIM10 inh 45 | tim10-1 confirm 38 | TIM10 conf inactive
COc1ccccc1N1CCN(C(=O)c2sc3nc(-c4ccc(F)cc4)cn3c2C)CC1	tim10-1 inh 66 | tim10-1 confirm 58 | TIM10 conf 51
O=C(Nc1ccc(F)cc1)c1ccc(C(=O)N2CCOCC2)cc1	none (no result: NALP1 inh)
C/C(=N\NC(=S)NCc1ccccc1)c1ccccc1	tim10-1 inh 47.0, TIM10 inh 44.5 | tim10-1 confirm 43.9 | TIM10 conf 40.0
COc1ccc(C(=O)CSc2n[nH]c(C)n2)cc1[N+](=O)[O-]	none
O=C(NN=C1c2ccccc2-c2ccccc21)c1ccccn1	tim10-1 inh 41.0, TIM10 inh 48.0 | tim10-1 confirm inactive | TIM10 conf 38.8
Cc1ccc2ccccc2c1COC(=O)c1nonc1N	tim10-1 inh 42.9, TIM10 inh 50.5 | tim10-1 confirm 43.4 | TIM10 conf 49.9
Cc1ccc(S(=O)(=O)N2CCc3c2cc([N+](=O)[O-])cc3[N+](=O)[O-])cc1	none
Fc1ccc(-c2cc(-c3ccccc3)nc(-n3cccn3)n2)cc1	tim10-1 inh 51.0, TIM10 inh 58.7 | tim10-1 confirm 46.2 | TIM10 conf 45.6
O=C1CC(c2ccc3c(c2)OCCO3)Oc2ccc([N+](=O)[O-])cc21 (stereo unspecified)	tim10-1 inh 42, TIM10 inh 45 | tim10-1 confirm 39 | TIM10 conf 54
CC(C)(C)c1cnnn1-c1ccc(NC(=O)c2ccc(Br)o2)cc1	tim10-1 inh 47, TIM10 inh 47 | tim10-1 confirm 42 | TIM10 conf 39
O=C(N1CCC(n2nc(-c3ccccc3)oc2=O)CC1)C1(c2ccc(Cl)cc2)CC1	tim10-1 inh 53.3 | tim10-1 confirm inactive
CCOC(=O)C1CCN(C(=S)Nc2cccc(C)c2C)CC1	none
CCCCC(CC)C(=O)Nc1ncc([N+](=O)[O-])s1 (stereo unspecified)	tim10-1 inh 61, TIM10 inh 49 | tim10-1 confirm 62 | TIM10 conf inactive
O=C(C#Cc1ccccc1)c1ccc([N+](=O)[O-])cc1	tim10-1 inh 43.4, TIM10 inh 54.5 | tim10-1 confirm inactive | TIM10 conf inactive
CN(C(=O)c1cc2c(s1)-c1ccccc1S(=O)(=O)C2)c1ccccc1	none (no result: NALP1 inh)
O=C(NCc1ccccc1)c1cccc(COc2cccc(Cl)c2)c1	tim10-1 inh 44.6, TIM10 inh 43.5 | tim10-1 confirm 39.6 | TIM10 conf 33.5
CCn1c(NCc2cccs2)nc2ccccc21	none
CSc1ccccc1OCc1cc(C(=O)N2CCCC(C)C2)no1 (stereo unspecified)	none
Cc1cc(C)c2c(=O)[nH]c(SCC(=O)c3ccc(C)c(C)c3)nc2n1	none
COc1ccc2c(c1)S/C(=C\C(=O)c1ccncc1)N2C	tim10-1 inh 54, TIM10 inh 82 | tim10-1 confirm 73 | TIM10 conf 85
COC(=O)N/N=C/c1cn(Cc2ccc(F)cc2)c2ccccc12	none
CCC1CCC(C(=O)NNC(=O)c2cc(-c3ccco3)[nH]n2)CC1 (stereo unspecified)	none
CCO/C=N/Nc1nc(C(F)(F)F)nc2c1cnn2Cc1ccccc1	tim10-1 inh 59.2, TIM10 inh 56.0 | tim10-1 confirm 56.5 | TIM10 conf 58.0
O=C(Nc1ccc(F)cc1)c1cc2ccccc2o1	none
S=c1[nH]nc(C2CCCCC2)n1/N=C/c1cccs1	tim10-1 inh 43, TIM10 inh 41 | tim10-1 confirm inactive | TIM10 conf 40
CN1CCN(C2=C(Cl)C(=O)C(c3cnc(N4CCCCC4)s3)=C(Cl)C2=O)CC1	tim10-1 inh 72, TIM10 inh 45, NALP1 inh 72 | tim10-1 confirm 60 | TIM10 conf 44
Cc1ccccc1CS(=O)(=O)c1nnc([C@H](CC(C)C)NC(=O)OC(C)(C)C)o1	tim10-1 inh 65, TIM10 inh 57 | tim10-1 confirm 48 | TIM10 conf 49
CN(C)/N=C/c1c(O)ccc2ccccc12	none
COc1ccc(C(=O)O/N=C(\N)Cc2ccc([N+](=O)[O-])cc2)c(OC)c1	tim10-1 inh 75.3, TIM10 inh 51.3 | tim10-1 confirm 84.0 | TIM10 conf 57.5
CC(C)[C@H](NC(=O)OC(C)(C)C)c1nnc(S(=O)(=O)Cc2c(F)cccc2Cl)o1	tim10-1 inh 61, TIM10 inh 71 | tim10-1 confirm 64 | TIM10 conf 64
O=C(COc1ccccc1F)Nc1ccc(S(=O)(=O)NCc2ccco2)cc1	tim10-1 inh 46.2, TIM10 inh 40.1 | tim10-1 confirm 33.1 | TIM10 conf inactive
CCN1CCCC(OC(=O)c2cc(-c3ccccc3Cl)nc3ccccc23)C1 (stereo unspecified)	tim10-1 inh 48, TIM10 inh 49 | tim10-1 confirm 33 | TIM10 conf 37
O=C1ON=C(c2ccccc2[N+](=O)[O-])/C1=C/c1cccc([N+](=O)[O-])c1O	none (no result: NALP1 inh)
CC(=O)Nc1ccc(NC2CCCCC2NS(=O)(=O)c2ccccc2)cc1 (stereo unspecified)	none
c1ccc2c(c1)OCC(c1nnc3sc(-c4ccc5c(c4)OCO5)nn13)O2 (stereo unspecified)	tim10-1 inh 42.1, TIM10 inh 47.8 | tim10-1 confirm inactive | TIM10 conf inactive
CC(C)Sc1nnc(NC(=O)CCc2ccccc2)s1	none
COc1ccc(C2SCC(C(=O)O)N2C(C)=O)cc1 (stereo unspecified)	none
